Source: PubChem BioAssay AID1159580 (chemical genetic matrix, 2015)
Several values for one entry are separate records, joined by “and”; a condition that tells them apart may be missing. Identical values can stand only once. Hit rate of the full screen: of about 5,500 compounds, about 2,000 (36%) were called active. Not shown: some 18% with an inconclusive outcome. Cut-off read from the data, not from the text of the source: active = normalized growth mostly below about 0.91 (no sharp cut-off); inconclusive = no clear call, values can overlap the other calls; inactive = mostly above about 0.92. Some of the results follow.

Test: chemical genetic growth profiling, strain panel (AID 1159580);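 note: tested at 20 µM; growth read once vehicle control cultures reached saturation at 30 °C; 1 = growth at the plate median or of vehicle wells; lower values mean less growth of the strain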
Settings: S. cerevisiae deletion strains, growth OD

Measured: normalized growth

O=C(CCCN1CC=C(n2c(=O)[nH]c3ccccc32)CC1)c1ccc(F)cc1
inactive: locus YAL013W, strain DEP1, hits give low values 0.99 | locus YAL021C, strain ccr4, hits give low values 0.958 | locus YAL026C, strain drs2, hits give low values 0.992 | locus YAL030W, strain snc1, hits give low values 0.988 | locus YBL061C, strain skt5, hits give low values 0.989 | locus YBR009C, strain hhf1, hits give low values 0.979 | locus YBR021W, strain FUR4, hits give low values 0.953 | locus YBR023C, strain chs3, hits give low values 0.983 | locus YBR171W, strain sec66, hits give low values 0.963 | locus YBR229C, strain ROT2, hits give low values 0.949 | locus YBR231C, strain swc5, hits give low values 0.953 | locus YBR279W, strain paf1, hits give low values 0.972 | locus YCL011C, strain gbp2, hits give low values 0.975 | locus YCL016C, strain dcc1, hits give low values 1 | locus YCL029C, strain bik1, hits give low values 0.973 | locus YCL069W, strain vba3, hits give low values 0.992 | locus YCR088W, strain abp1, hits give low values 1 | locus YDL005C, strain med2, hits give low values 0.973 | locus YDL035C, strain GPR1, hits give low values 0.972 | locus YDL040C, strain nat1, hits give low values 0.992 | locus YDL074C, strain BRE1, hits give low values 0.984 | locus YDL101C, strain DUN1, hits give low values 0.976 | locus YDL134C, strain PPH21, hits give low values 0.983 | locus YDL185W, strain tfp1, hits give low values 0.991 | locus YDL192W, strain arf1, hits give low values 0.983 | locus YDR001C, strain nth1, hits give low values 0.974 | locus YDR069C, strain doa4, hits give low values 0.952 | locus YDR101C, strain arx1, hits give low values 0.983 | locus YDR137W, strain rgp1, hits give low values 0.993 | locus YDR150W, strain NUM1, hits give low values 0.968 | locus YDR159W, strain sac3, hits give low values 0.989 | locus YDR162C, strain NBP2, hits give low values 0.978 | locus YDR195W, strain ref2 0.936 | locus YDR297W, strain sur2, hits give low values 0.984 | locus YDR318W, strain mcm21, hits give low values 0.991 | locus YDR334W, strain swr1, hits give low values 0.976 | locus YDR335W, strain msn5, hits give low values 0.979 | locus YDR388W, hits give low values 0.986 | locus YDR392W, strain spt3, hits give low values 0.994 | locus YDR502C, strain sam2, hits give low values 0.968 | locus YEL003W, strain gim4, hits give low values 0.99 | locus YEL037C, strain rad23, hits give low values 1 | locus YEL061C, strain CIN8 (second series), hits give low values 0.981 | locus YEL061C, strain CIN8, hits give low values 0.985 | locus YER015W, strain faa2, hits give low values 0.969 | locus YER016W, strain bim1, hits give low values 1.01 | locus YER110C, hits give low values 0.957 | locus YER111C, strain swi4, hits give low values 0.975 | locus YER155C, strain BEM2 (second series), hits give low values 0.929 | locus YER155C, strain BEM2, hits give low values 0.996 | locus YER167W, strain BCK2, hits give low values 0.982 | locus YFR010W, strain ubp6, hits give low values 0.993 | locus YGL078C, strain dbp3, hits give low values 0.976 | locus YGL086W, strain mad1, hits give low values 0.976 | locus YGL167C, strain pmr1, hits give low values 0.979 | locus YGL173C, strain kem1, hits give low values 1 | locus YGL227W, strain vid30, hits give low values 0.953 | locus YGL240W, strain doc1, hits give low values 0.953 | locus YGL248W, strain PDE1, hits give low values 0.982 | locus YGL253W, strain hxk2, hits give low values 0.981 | locus YGR078C, strain PAC10, hits give low values 0.985 | locus YGR135W, strain pre9, hits give low values 0.968 | locus YGR229C, strain SMI1, hits give low values 0.992 | locus YGR252W, strain gcn5, hits give low values 0.906 | locus YHR013C, strain ard1, hits give low values 1.01 | locus YHR027C, strain rpn1, hits give low values 0.977 | locus YHR030C, strain SLT2, hits give low values 0.991 and 0.98 | locus YHR079C, strain IRE1 (second series), hits give low values 0.989 | locus YHR079C, strain IRE1, hits give low values 0.971 | locus YHR094C, strain hxt1, hits give low values 0.994 | locus YHR129C, strain ARP1, hits give low values 0.994 | locus YHR142W, strain chs7, hits give low values 0.983 | locus YHR200W, strain rpn10, hits give low values 0.99 | locus YIL066C, strain RNR3, hits give low values 0.971 | locus YIL073C, strain SPO22, hits give low values 1.02 | locus YIL125W, strain kgd1, hits give low values 0.99 | locus YIR030C, strain dcg1, hits give low values 0.972 | locus YJL092W, strain hpr5, hits give low values 0.984 | locus YJL095W, strain BCK1 (second series), hits give low values 0.996 | locus YJL095W, strain BCK1, hits give low values 1.03 and 0.998 | locus YJL115W, strain asf1, hits give low values 0.975 | locus YJL129C, strain trk1, hits give low values 0.939 | locus YJL134W, strain LCB3, hits give low values 0.979 | locus YJL154C, strain vps35, hits give low values 0.994 | locus YJL164C, strain tpk1, hits give low values 0.994 | locus YJL166W, strain qcr8, hits give low values 0.971 | locus YJL168C, strain set2, hits give low values 0.999 | locus YJL187C, strain SWE1 (second series), hits give low values 0.978 | locus YJL187C, strain SWE1, hits give low values 0.988 | locus YJR043C, strain POL32, hits give low values 0.995 | locus YJR066W, strain TOR1, hits give low values 0.93
